SIRT5 block: sirtuin-5 (human) deacylase inhibition; Purified SirT5, succinyl-peptide AMC, trypsin-coupled fluorescence; inhibition, % at 15 µM; actives 1.1% (n = 330,000); AID 652115; Q9NXA8; in the data active means inhibition above about 15%
FGF22 binding: binders of recombinant human FGF22 by thermal shift; SYPRO orange fluorescence; percent of sucrose octasulfate shift, DMSO zero; activity (Tm shift, normalised), % at 9.99 µM; actives 1.5% (n = 340,000); AID 651658;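 active means mean Tm shift, scaled 0 neutral to 100 positive control, at about 1.3% or above, every replicate too, limit read from the data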
ERAP1 inh: blocks human ERAP1 aminopeptidase activity. inhibition, % at 10.7 µM. recombinant ERAP1, Leu-AMC fluorescence, 60 min. Q9NZ08. actives 0.15% (n = 340,000);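 active means mean replicate inhibition of at least 30%, or all replicates individually reaching that 30% level; inactive means mean below 30% and not every replicate reaching it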;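 further: 0% = neutral control wells and 100% = L-leucinethiol positive control wells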
CASP6 VEID inh: caspase-6 (human) enzyme inhibition; P55212; purified caspase-6, Z-VEID-R110 cleavage fluorescence; inhibition, % at 12.5 µM; actives 0.53% (n = 350,000);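 active means mean inhibition across replicates at least about 35%, with every replicate also reaching that limit, limit read from the data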;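 further: 0% = median of neutral control wells and 100% = no fluorescence left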
An asterisk follows results filed as active; · = not tested or not shown; ! = a repeat was not active. Sampled rows, rich in hits. Any-hit rate of the full collection: about 3.1%.

SMILES	SIRT5 block	FGF22 binding	ERAP1 inh	CASP6 VEID inh
C[C@H]1CCCCO[C@H](CN(C)C)[C@@H](C)CN([C@@H](C)CO)C(=O)c2cc(NS(=O)(=O)c3cn(C)cn3)ccc2O1	-1	0	7	-4
Cc1cc(C)nc(N/N=C/c2ccccc2)n1	2	0	2	0
CCOC(=O)C1(C)CCN1C(=O)c1cccc(Cl)c1 (stereo not given)	32*	0	-2	0
Cc1cc(NC(=O)c2ccc(C(C)(C)C)cc2)no1	0	0	-1	0
O=C(O)CSc1cc(C(=O)c2ccccc2O)cn2c(=O)c3c(-c4ccccc4)csc3nc12	11	1	·	39*
CCOc1ccccc1N(CC(=O)NCCSc1ccccn1)S(=O)(=O)c1ccccc1	2	0	-1	0
C[C@@H]1CN([C@H](C)CO)S(=O)(=O)c2ccc(C#Cc3ccc(F)cc3)cc2O[C@@H]1CN(C)C(=O)NC1CCCCC1	19*	0	1	-2
CN1CCN(C(=O)/C(=C/c2ccc([N+](=O)[O-])cc2)NC(=O)c2ccccc2)CC1	1	0	2	-1
COC(=O)[C@@H]1[C@@H](CO)[C@@H]2Cn3c(ccc(C4=CCCCC4)c3=O)[C@@H]2N1Cc1cccnc1	-10	·	-1	0
COCCOC(=O)N1C(=O)[C@@]2(c3ccccc31)[C@H](C(=O)N1CCN(c3ncccn3)CC1)[C@H]1C(=O)O[C@H](c3ccccc3)[C@H](c3ccccc3)N1[C@@H]2c1ccccc1OCCO	16*	0	0	-1
COc1ccc(Nc2nc3c(C)cccn3c(=O)c2C=O)cc1	-1	0	1	0
O=c1nc(N/N=C/c2ccccn2)cn[nH]1	4	44*	5	-6
CNC[C@H]1Oc2c(NC(=O)C3CCOCC3)cccc2C(=O)N([C@@H](C)CO)C[C@@H]1C	5	0	0	-1
Clc1nnc(NC2CCCCC2)c(Cl)c1Cl	·	43*	-5	-2
O=C(NNc1nc2c(F)cccc2s1)C1COc2ccccc2O1 (stereo not given)	1	0	-1	0
CC(C)(C)c1cc(CCC(=O)NNC(=O)c2ccncc2)cc(C(C)(C)C)c1O	-4	0	0	0
COc1ccc(S(=O)(=O)Nc2ccc3c(c2)C(=O)N([C@H](C)CO)C[C@H](C)[C@H](CN(C)CC2CC2)OCCCC[C@@H](C)O3)cc1	0	0	-1	1
CC(=O)N1CCc2cc(N=NC3=C(O)CC(C)(C)CC3=O)ccc21	4	43*	6	0
CC(=O)Oc1ccc(/C=C2/SC(=S)N(Cc3ccccc3)C2=O)cc1	16*	0	-3	-3
C[C@H]1CN([C@@H](C)CO)C(=O)c2cccc(NS(C)(=O)=O)c2O[C@H]1CN(C)Cc1ccncc1	0	0	-2	-1
C/C(=N/NS(=O)(=O)c1ccc(Cl)cc1)c1cccc(NC(=O)c2ccncc2)c1	-2	1	-1	92*
O=C(O)C1CCC(CNCc2ccccc2Cl)CC1 (stereo not given)	-2	0	-4	1
COc1ccc(N(C)C(=O)Nc2ccc3nsnc3c2)cc1	-2	0	0	6
CCOC(=O)[C@@H]1[C@H]2COc3ccccc3[C@@H]2N2C(=O)N(c3ccc(Cl)cc3)C(=O)[C@]12C	0	44*	6	2
Cc1ccc(C)c(S(=O)(=O)N2CCN(C(=O)CSc3ccccc3)CC2)c1	1	0	-1	0
SMILES	SIRT5 block	FGF22 binding	ERAP1 inh	CASP6 VEID inh
COc1cccc(S(=O)(=O)Nc2ccc3c(c2)[C@H]2C[C@@H](CC(=O)N[C@@H](C)c4ccccc4)O[C@H](CO)[C@H]2O3)c1	-3	0	0	2
CCCCNC(=O)C1C(c2ccc(C(F)(F)F)cc2)=Nc2ccccc2N1C(=O)c1ccc2nc(C)[nH]c2c1 (stereo not given)	·	0	1	40*
COc1ccc(CNC(=O)C(=O)NCc2cccnc2)cc1	-8	0	-4	0
O=C(CN(Cc1ccccc1Cl)S(=O)(=O)c1ccc(Cl)cc1)N/N=C/c1ccc(C(=O)O)cc1	4	1.5*	-9	5
COCC[N+]1(C)CCCCC1	-2	0	89*	-2
CCOc1ccc(C(C)C)cc1S(=O)(=O)n1ccnc1C	17*	0	3	1
COc1cccc(CNC(=O)[C@@H]2[C@@H](CO)[C@@H]3Cn4c(ccc(-c5ccncc5)c4=O)[C@@H]3N2C)c1	-1	0	-2	-1
COc1c(OC(C)=O)ccc(/C=N\NC(=O)c2ccc(Br)cc2)c1[N+](=O)[O-]	1	45*	-2	3
CC12CCC(CC1O)C2C(=O)O (stereo not given)	·	43*	-2	-6
CN1CCN(Cc2c(O)ccc3cc(-c4ccccn4)c(=O)oc23)CC1	-98	0	112*	5
COc1ccc2c3c([nH]c2c1)[C@@H](CO)N(C(=O)c1ccc(F)cc1)CC31CN(C(=O)NC(C)C)C1	1	0	1	-2
COc1ccc(S(=O)(=O)N(C)C[C@@H]2OCCCC[C@H](C)Oc3ccc(NS(=O)(=O)c4ccc(C)cc4)cc3C(=O)N([C@@H](C)CO)C[C@@H]2C)cc1	20*	0	-2	3
COc1ccc(S(=O)(=O)N(C)C[C@H]2Oc3c(NC(=O)Nc4ccc(F)cc4)cccc3C(=O)N([C@@H](C)CO)C[C@H]2C)cc1	1	0	-1	-2
CCC(=O)N[C@H]1C=C[C@@H](CC(=O)NCC2CC2)O[C@@H]1CO	1	·	2	6
CSc1ccccc1OCc1cc(C(=O)NCCN2CCCC(O)C2)no1 (stereo not given)	-1	0	-2	1
C[C@@H]1CN([C@@H](C)CO)C(=O)c2cc(NC(=O)c3ccncc3)ccc2O[C@@H](C)CCCCO[C@@H]1CN(C)Cc1ccc(C(F)(F)F)cc1	16*	-1	1	-2
C[C@@H]1CN([C@@H](C)CO)C(=O)c2cc(NS(C)(=O)=O)ccc2O[C@@H](C)CCCCO[C@@H]1CN(C)C	25*	0	3	-9
O=C(CCS(=O)(=O)c1ccccc1)N1CCN(c2ccccc2F)CC1	-2	0	-4	-1
C[C@@H](NC(=O)[C@H]1[C@H](CO)[C@H]2Cn3c(cccc3=O)[C@@H]1N2C(=O)C1CC1)c1ccccc1	5	0	-3	3
C[C@@H]1CCCCO[C@@H](CN(C)C(=O)CCCN(C)C)[C@@H](C)CN([C@@H](C)CO)C(=O)c2cc(NC(=O)Nc3ccc(C(F)(F)F)cc3)ccc2O1	·	-1	·	·
Cc1c(NC(=O)CSc2ccc(Cl)cc2)c(=O)n(-c2ccccc2)n1C	-1	44*	0	-2
COCCN1C(=O)CC(NNC(=O)c2ccc(S(=O)(=O)N3CCCC3)cc2)C1=O (stereo not given)	0	43*	-1	-1
C[C@H]1CN([C@@H](C)CO)C(=O)Cc2cc(NC(=O)Nc3cccc4ccccc34)ccc2O[C@H]1CN(C)Cc1ccc(Cl)c(Cl)c1	15*	0	-1	0
Cc1noc(C)c1S(=O)(=O)Nc1ccc2c(c1)C(=O)N([C@@H](C)CO)C[C@H](C)[C@H](CN(C)Cc1ccc(C(F)(F)F)cc1)OCCCC[C@H](C)O2	9	0	7	0

Screening data: PubChem, Broad Institute
